The list is not random: actives were taken first. Their share in the collection is about 8%.
KB-V1 MDR tox = KB-V1 MDR subline cytotoxicity; KB-V1 MDR cells viability, CellTiter-Glo, 72 h; Potency, µM (doses to about 46.1 µM), usual class: cytotoxic; hit rate 3.4% among 400,000; AID 1347076; further: on the % scale 0 is the no-effect control and ±100 the full control effect; nearly all actives have a fitted effect of over 60% in size
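Readout: CellTiter-Glo luminescence, 10 min after addition. Cells: KB-V1 MDR subline, 72 h at 37 degrees C with compound. Analysis: corrected, normalized data fitted to concentration-effect curves.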
HT1080NT lethal = kills 2HG-producing HT-1080-NT fibrosarcoma cells. Potency, µM (titrated, usually from 46.1 µM), for the others: at the top dose activity, negative = less viability, actives largely listed as cytotoxic. hit rate 1.6% among 360,000. HT-1080-NT fibrosarcoma viability, CellTiter-Glo ATP luminescence, 48 h. AID 686970;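 further: NT is the 2HG producing partner of a matched IDH1 knockdown line; 0% = DMSO-treated cells and -100% = media-only wells without cells; nearly all actives have a fitted effect of over 55% in size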
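A 48-hour cytotoxicity screen used HT-1080-NT cells plated 2 hours before compound delivery. ATP-based CellTiter-Glo luminescence measured viability, normalized to DMSO and no-cell controls.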
HT1080 IDH1KD tx = kills HT-1080 cells with IDH1 knockdown; HT-1080 IDH1 knockdown viability, ATP luminescence, 48 h; Potency, µM (doses to about 46.1 µM), without a hit: top-dose activity, negative = toxicity, hits mostly cytotoxic; hit rate 2% among 360,000; AID 686971;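 further: 0% = DMSO wells and -100% = cell-free medium wells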
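% activity derives from luminescence (CellTiter-Glo), normalised to DMSO and no-cell wells. HT-1080-IDH1KD cells, 750/well, had 48 h compound exposure at 37 °C.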
KB-3-1 cytotox = KB-3-1 parental cell cytotoxicity; KB-3-1 viability, CellTiter-Glo ATP luminescence, 72 h; Potency, µM (titrated, usually from 46.1 µM), usual class: cytotoxic; hit rate 1.4% among 400,000; further: on the % scale 0 is the no-effect control and ±100 the full control effect; nearly all actives have a fitted effect of over 60% in size
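Here the drug-naive KB-3-1 line serves as comparator for MDR sub-line selectivity; cells received compound titrations, 72 h at 37 °C, then CellTiter-Glo readout.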
SW480 rerep = DNA re-replication induction in SW480 cells | Potency, µM (titrated, usually from 46.1 µM), for the others: at the top dose re-replication activation, hits mostly activators | SW480 DNA re-replication, Hoechst DNA content imaging, 48 h | AID 624297 | hit rate 1.8% among 340,000; further: % of control where 0% means no effect; nearly all actives have a fitted effect of over 55% in size
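Cells (250 per well) received 23 nL compound or DMSO by pin tool and were kept 48 hr at 37 C, 5% CO2. Nuclei were then stained with Hoechst for 40 min and scanned for DNA content.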
MCF10A rerep = DNA re-replication induction in MCF 10a cells | MCF 10A DNA re-replication, Hoechst nuclear intensity, 48 h | Potency, µM (highest dose often 46.1 µM), inactives show at the top dose activity, positive = re-replication, hits mostly activators | hit rate 2.9% among 350,000; further: % of control where 0% means no effect; nearly all actives have a fitted effect of over 50% in size
Numbers without * were called inactive; i = inactive; ? = inconclusive; · = no result given; ! = repeats disagree; [ ] = another dose, or the depositor's remark. The call rests on the fitted dose curve; in most records, active means well fitted curve in the direction sought with a large enough effect; inconclusive means small, poorly fitted or top-dose-only effect, or another doubt; inactive means no such curve, though single readings can be large; an effect the other way counts as inactive or inconclusive. Potency means the concentration at half of the fitted maximal effect.

SMILES | KB-V1 MDR tox | HT1080NT lethal | HT1080 IDH1KD tx | KB-3-1 cytotox | SW480 rerep | MCF10A rerep
CC1=NN(C(=O)c2ccc(Cn3nc(C)cc3C)o2)C(O)(C(F)(F)F)C1 (centres undefined) | i | 7.1µM* | 6.3µM* | i | 3.7µM* | 2.3µM*
COc1ccccc1N1CCN(c2nc3c(C)cccn3c(=O)c2C=O)CC1 | 23µM* | -15% | ? | i | -3% | 9%
CN(CC(=O)NCCc1ccc(S(N)(=O)=O)cc1)CC(=O)Nc1ccc(Cl)c(C(F)(F)F)c1 | i | 0% | -10% | 16µM* | 3% | 12%
O=C(CN1C(=O)CCC1=O)Nc1nc(-c2ccc(Cl)s2)cs1 | i | -1% | -3% | i | 6% | 21µM*!
COc1c(-c2ccc(O)cc2)oc2cc(O)cc(O)c2c1=O | i | 0% | -2% | i | 9% | 6%
O=S(=O)(c1ccc(Oc2ccc(Br)cc2)cc1)N1CCOCC1 | 12µM* | -18% | -7%[9.24 µM] | i | -4% | 1%
CCNC(=O)COC(=O)c1cc(C)n(-c2ccccc2)c1C | i | 13% | 0% | i | ? | 13%
CC1=C(C(=O)N2CCOCC2)CC(CC(=O)NC(c2ccccc2)c2ccccc2)C(=O)N1CCCN1CCCC1=O (centres undefined) | i | -5% | -2% | i | · | ·
CCOc1ccc(NC(=O)CSc2nnc3scc(-c4ccc(Cl)cc4)n23)cc1 | i | · | · | i | · | ·
COc1ccccc1/C=N/NC(=O)c1ccc(Cn2nc([N+](=O)[O-])cc2C)cc1 | i | 4% | 13% | i | -4% | -68%
COCc1nnc(NC(=O)c2cc(C(=O)OC)cc([N+](=O)[O-])c2)s1 | i | 6% | 15% | i | 1% | -1%
Cc1ccc(-c2cc(C(=O)N/N=C/c3c[nH]c4ccccc34)n[nH]2)o1 | i | -19% | -5% | i | 3.7µM* | 6%
CCCn1c(C(O)c2ccc3c(c2)OCO3)nc2ccccc21 (centres undefined) | i | -12% | -2%[9.24 µM] | i | 15µM* | ?
N=c1c(C(=O)NCc2ccc(F)cc2)cc2c(=O)n3ccccc3nc2n1Cc1cccnc1 | ? | -4% | -2% | i | ? | 5.8µM*
O=[N+]([O-])c1ccc(O)c(Nc2ncnc3ccc(Br)cc23)c1 | i | ? | ? | ? | ? | 13µM*
COc1ccc(C(=O)N2CCC(C(=O)Nc3ccc4c(c3)OCCO4)CC2)cc1 | i | 4% | 11% | i | -1% | -2%
COc1ccc(CCNS(=O)(=O)c2c(C)nc3scc(C)n3c2=O)cc1OC | i | 2% | 1% | i | -10% | -1%
CC1=C(C(=O)OCc2ccccc2)C(/C=C/c2ccccc2)NC(=S)N1 (centres undefined) | ? | -24% | ? | i | 10% | 23µM*
COC(=O)[C@@]1(Cc2ccc(F)cc2)[C@H]2c3cc(C(=O)N4CCCC4)n(Cc4ccc(C)o4)c3C[C@H]2CN1C(=O)c1ccccc1 | i | ? | 21µM* | ? | · | ·
O=S(=O)(N1CCCCCC1)N1CCNCC1 | i | 8% | 4% | i | 28% | -6%
Cc1cc(C)cc(Nc2nc3ccccc3c(=O)[nH]2)c1 | ? | 14% | -10% | i | ? | ?
CCCN1C(=O)c2ccccc2NC1c1cc(OC)c(OC)c(OC)c1 (centres undefined) | i | 4% | 1% | i | 1% | 4%
O=C(CSc1nc(-c2ccc(Cl)cc2)cs1)Nc1cccc([N+](=O)[O-])c1 | ? | 16µM* | ? | ? | -4% | -2%
Cn1nnnc1N=N/C(=N/Nc1ccccc1)c1ccccc1 | ? | ? | 7.3µM* | i | ? | ?
CC1=NN(C(=O)CSCc2ccccc2)C(O)(c2ccc(Cl)cc2)C1 (centres undefined) | i | -7% | -2% | i | -5% | ?
SMILES | KB-V1 MDR tox | HT1080NT lethal | HT1080 IDH1KD tx | KB-3-1 cytotox | SW480 rerep | MCF10A rerep
Cc1ccc(Cl)cc1N1CCN(C(=O)C2CCN(Cc3nc(-c4ccc(Cl)cc4)oc3C)CC2)CC1 | i | · | · | i | · | ·
Cc1ccc(NC(=O)/C(C#N)=C(\N)C(Cl)(Cl)Cl)nc1 | ? | ? | ? | 18µM* | 8% | 18µM*
O=C1C=C(c2cccc(OCc3ccccc3)c2)C[C@@H](c2ccc3c(c2)OCO3)C1 | i | 0% | -16% | i | -20% | 6%
CCN(CC)S(=O)(=O)c1cc(NC(=O)Cn2cnc3ccccc3c2=O)ccc1C | i | 1% | -10% | i | 15% | 9%
O=C(Nc1ccc(-c2nc3c(ccc4ccccc43)o2)cc1)c1ccco1 | i | 10µM* | 10µM* | i | ? | 4.6µM*
O=C(COc1ccccc1[N+](=O)[O-])Nc1ccc(NC(=O)c2cc3ccccc3o2)cc1 | i | -10% | -22% | i | -39% | ?
Cc1cc(/C=C(\C#N)c2nc3ccccc3[nH]2)c(C)n1C | 5.2µM* | 7% | 0% | ? | ? | 9%
CCOC(=O)Cn1c(=NC(=O)c2ccc([N+](=O)[O-])s2)sc2ccccc21 | ? | -4% | 1% | 4.6µM* | ? | 3.7µM*
CC(C)(C)c1nnc(NC(=O)c2cccnc2Cl)s1 | i | 2% | 7% | i | 1% | -7%
N#Cc1cccc(NC(=O)CSc2cccc[n+]2[O-])c1 | i | 11% | 10% | i | -6% | -6%
CCC1Sc2ccccc2N(CC(=O)NCc2ccccc2OC)C1=O (centres undefined) | 21µM* | 1% | 3% | i | -12% | 10%
Cn1c(SCCCC(=O)c2ccc(Br)cc2)nnc1-c1ccncc1 | i | 9% | -7% | i | -6% | -184%[0.0737 µM]
Cc1ccccc1N1C(=O)c2cccc3c(N(C)CCO)ccc(c23)C1=O | 18µM* | -18% | 9% | i | ? | -4%
Cc1cc(Cl)c(S(=O)(=O)NCc2ccncc2)cc1OCC(N)=O | i | 13% | -1% | i | 11% | 3%
CCc1nc(SCC(=O)O)c(C#N)cc1C | i | 13% | 11% | i | -22% | -1%
Cc1ccccc1Cn1c2ccccc2c2cnn(CC(=O)NC(C)CCc3ccccc3)c(=O)c21 (centres undefined) | i | · | · | i | · | ·
O=C1C(Cl)=C(NCCN2CCCCC2)C(=O)c2ccccc21 | ? | 15µM* | 23µM* | ? | 29% | ?
CCOC(=O)N1CCN(C(=O)c2cc3sccc3n2C)CC1 | 13µM* | 15% | 2% | i | -5% | 1%

Source: PubChem BioAssay (National Center for Advancing Translational Sciences (NCATS))
